Assay outcomes as filed in PubChem.
Compounds with a hit are over-represented: about 2.3% of the library has one in this group of screens.
CHT block: inhibitors of human choline transporter CHT; B-score at 10 µM; High affinity choline transporter 1 (Homo sapiens), Q9GZV3; AID 488975, 2010; CHT-expressing cells, membrane potential dye, choline response; hits give low values; hit rate 0.86% among 310,000;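 active means B-score over 3 SD under the library average, and starting fluorescence ratio not unusually high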;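 further: choline stimulus applied at its EC90 after an EC20 pre-addition; B-score computed on integrated fluorescence ratio after choline addition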
Target sequence (Q9GZV3 whole entry, looked up): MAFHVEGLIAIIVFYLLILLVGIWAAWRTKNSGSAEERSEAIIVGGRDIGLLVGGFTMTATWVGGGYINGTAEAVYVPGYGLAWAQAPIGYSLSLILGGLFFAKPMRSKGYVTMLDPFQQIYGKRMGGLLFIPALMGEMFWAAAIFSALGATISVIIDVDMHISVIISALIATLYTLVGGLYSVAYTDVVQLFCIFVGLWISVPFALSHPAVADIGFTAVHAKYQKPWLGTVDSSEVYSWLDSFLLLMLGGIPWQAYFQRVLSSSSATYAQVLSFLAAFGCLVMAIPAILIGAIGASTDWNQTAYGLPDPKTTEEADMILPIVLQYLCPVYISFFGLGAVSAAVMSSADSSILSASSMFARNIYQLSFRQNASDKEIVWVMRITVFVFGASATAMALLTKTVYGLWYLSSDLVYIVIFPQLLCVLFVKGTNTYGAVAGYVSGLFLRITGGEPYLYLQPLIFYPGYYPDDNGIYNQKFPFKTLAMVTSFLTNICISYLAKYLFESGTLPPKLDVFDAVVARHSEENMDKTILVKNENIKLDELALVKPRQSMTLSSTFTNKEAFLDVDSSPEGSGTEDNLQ
ANO1 activ: TMEM16A chloride channel activators or potentiators, primary screen, cell-based, HTS. B-score at 10 µM. HEK293 TMEM16A/YFP-H148Q/I152L, iodide quench fluorescence; hits give low values. hit rate 0.3% among 340,000. Anoctamin-1 (Mus musculus), Q8BHY3;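 active means fluorescence-ratio B-score plate-corrected deviation score at least 3 library SD below zero, with starting fluorescence score within 5 deviations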;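 further: channel opened by trigger with iodide after compound preincubation; score built on the fluorescence ratio of max minus min over baseline; more negative score means more quench and so TMEM16A activation or potentiation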
CHT PAM: CHT positive allosteric modulators, primary screen, cell-based, membrane potential dye, choline EC20. High affinity choline transporter 1 (Homo sapiens), Q9GZV3. CHT-expressing cells; hits give high values; LV-AA mutant CHT in HEK293 cells. B-score at 10 µM. hit rate 0.49% among 310,000. AID 488977, 2010;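 active means initial fluorescence not abnormally high and integrated response B-score, plate-corrected, over 3 SD above library mean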
TMEM16A inh: TMEM16A chloride channel inhibitors, primary screen, cell-based, HTS | Anoctamin-1 (Mus musculus), Q8BHY3 | HEK293 TMEM16A/YFP iodide influx fluorescence, ionomycin | normalized B-score (activity score, 25-100; higher = stronger inhibition) at 10 µM | hit rate 1.2% among 310,000;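 active means ratio plate-corrected score three or more library SD toward inhibition, starting fluorescence score within five deviations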;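 further: score derived from kinetic fluorescence span divided by baseline fluorescence per well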
Of the large screens only hits and unclear results are named; the others gave an inactive call.

CCOCCCN(C)C1CCN(C(=O)c2oc3ccccc3c2NC(=O)c2ccc([N+](=O)[O-])cc2)CC1	none
O=C(CC(C(=O)O)c1ccccc1)Nc1ccccc1 (configuration not stated)	none
CC1OC2(C)OC(=N)C1(C#N)C(C#N)(C#N)C2c1ccccc1 (configuration not stated)	none
c1ccc(CSc2nnc(-c3cccnc3)o2)cc1	none
COc1ccc(/C=C\C(=O)O[C@@H]2C(O)C(O[C@@H]3OC(C)[C@H](O[C@@H]4OCC(O[C@H]5O[C@H](CO)[C@@H](O)C(O)C5O)C(O)C4O)C(O)C3O)[C@H](OC(=O)[C@]34CCC(C)(C)C[C@@H]3C3=CCC5[C@@]6(C)CC(O)C(O[C@@H]7OC(CO)C(O)[C@H](O)[C@H]7O)[C@@](C)(C(=O)O)C6CC[C@@]5(C)[C@]3(CO)CC4)O[C@H]2C)cc1 (some centres not stated)	ANO1 activ -32 (no result: CHT block, CHT PAM, TMEM16A inh)
CC1=N/C(=C\c2ccc(OC(C)C)cc2)C(=O)N1c1ccc(C(=O)O)cc1	none
COc1ccc(S(=O)(=O)Nc2cccc3c2O[C@H](CN(C)C(=O)NC(C)C)[C@@H](C)CN([C@H](C)CO)C3=O)cc1	none (no result: CHT block, CHT PAM, TMEM16A inh)
Cc1ccc(N2CCN(c3ccc(C)cc3)C2c2cccnc2)cc1	TMEM16A inh 25
COCCN(C(=O)CSc1n[nH]c(-c2ccccc2)n1)c1c(N)n(Cc2ccccc2)c(=O)[nH]c1=O	none
COc1ccc(-c2cc(N)n(S(=O)(=O)c3c(F)c(F)c(F)c(F)c3F)n2)cc1OC	CHT block -7.7, TMEM16A inh 100
N#C/C(=C(/O)CCl)c1nc2c(s1)CCc1ccccc1-2	CHT block -10, TMEM16A inh 25
CC1CCCCC1NC(=O)c1ccc(NC2=NC3CS(=O)(=O)CC3S2)cc1 (configuration not stated)	none
NC(=O)C1CCCN(C(=O)c2ccc(S(=O)(=O)N3CCCCCC3)cc2)C1 (configuration not stated)	ANO1 activ -13 (no result: CHT block, CHT PAM, TMEM16A inh)
CCCCOc1ccc(S(=O)(=O)Nc2cc(OC)ccc2OC)cc1	TMEM16A inh 25
CC(C)(C)N(Cc1ccccc1)C(=O)COC(=O)C1CCN(c2ccc(C(F)(F)F)cn2)CC1	ANO1 activ -44 (no result: CHT block, CHT PAM, TMEM16A inh)
O=C(NNC(=O)c1ccccc1O)c1ccc(Cl)c(S(=O)(=O)N2CCc3ccccc32)c1	TMEM16A inh 100
CCc1ccc(-c2nc(CSCC(=O)N3CCN(c4ccccn4)CC3)c(C)o2)cc1	TMEM16A inh 100
Cn1c(O)c(C=Nc2ccc(N3CCOCC3)cc2)c(=O)n(C)c1=S	ANO1 activ -4.8 (no result: CHT block, CHT PAM, TMEM16A inh)
Cc1cc(C)n2c(SCc3nnc(-c4cccs4)o3)nnc2n1	none
COc1ccc(CC(=O)NCc2cn3ccsc3n2)cc1	none
Cn1cc(C(=O)c2ccc(Cl)cc2)cc1-c1nc2ccccc2n1C	TMEM16A inh 100
O=C(CCNC(=O)C1CCN(S(=O)(=O)c2ccc(F)cc2)CC1)NCc1cccc(Cl)c1	none
NC(=O)C[C@H](N)c1cn([C@@H](CC(N)=O)C(=O)N2CCNCC2)nn1	ANO1 activ -10
O=C(Nc1ccc(F)cc1)c1ccc2c(=O)n3c(nc2c1)CCCCC3	TMEM16A inh 25
O=C(NCCCSc1ccccc1)c1cc(Cl)ccc1O	TMEM16A inh 100
O=C(COc1cccc2ccccc12)Nc1ccc(Cl)cc1C(=O)O	CHT block -7.31, TMEM16A inh 100
C[C@H](CO)N1C[C@H](C)[C@@H](CN(C)C)Oc2c(NS(=O)(=O)c3ccccc3)cccc2C1=O	none (no result: CHT block, CHT PAM, TMEM16A inh)
CC(C)(C)c1ccc(C(=O)NC(=O)COC(=O)CCS(=O)(=O)c2ccccc2)cc1	none (no result: CHT block, CHT PAM, TMEM16A inh)
O=C(CNS(=O)(=O)c1cccs1)NCCc1ccc(Cl)cc1	none
COc1cc(NS(=O)(=O)c2ccc(NC(=O)Cc3ccccc3)cc2)nc(OC)n1	none
Cc1ccc(S(=O)(=O)N2[C@@H](c3ccccc3)C(C(=O)O)=CC[C@H]2c2ccc(Cl)c(Cl)c2)cc1	TMEM16A inh 100
CC(OC(=O)C1CC1)C(=O)Nc1cc(Cl)cc(Cl)c1 (configuration not stated)	none (no result: CHT block, CHT PAM, TMEM16A inh)
FC(F)(F)c1ccc(N/N=C/c2cccnc2)nc1	none
Cc1ccc(C2=NC(C(F)(F)F)(C(F)(F)F)c3c(n(-c4ccc(F)cc4)c(=O)[nH]c3=O)N2)cc1	none
CC(=O)c1c(C)[nH]c(C(=O)CSc2ncnc3sc(-c4ccccc4)cc23)c1C	TMEM16A inh 25
Cc1ccc(S(=O)(=O)n2nccc2-c2c(-c3ccc(Cl)cc3)noc2C)cc1	ANO1 activ -4.86
O=C(Nc1nc(-c2ccco2)c(-c2ccco2)s1)C1CC(=O)N(c2ccc3c(c2)OCCO3)C1 (configuration not stated)	ANO1 activ -6.2
N#Cc1ccccc1COC(=O)CCCC1=NS(=O)(=O)c2ccccc2N1	none
Cc1cc(C)c2ccc(C)[n+]([O-])c2c1O	CHT block -19.7
CCOC(=O)/C=C/C(=O)Nc1ccc(S(=O)(=O)Nc2c(C)cc(C)cc2C)cc1	none
Cc1c(Br)c(O)c(Br)c2sc(=O)oc12	CHT block -8.2
C#CCOCCOCCOCCNc1nc(N2CCN(C(=O)CCCCCCCCCCNC(=O)[C@H](CO)n3cc(CCCCCN)nn3)CC2)nc(N2CCN(C(=O)CCCCCCCCCCNC(=O)[C@H](CCCN=C(N)N)n3cc(C[C@@H](C)CC)nn3)CC2)n1	TMEM16A inh 100 (no result: ANO1 activ)
Cc1noc(C)c1COc1ccc(C(=O)OCc2nnc(-c3ccc(Cl)cc3)o2)cc1	ANO1 activ -4.95
CCN(CC)c1ccc(C=C2SC(=S)NC2=O)cc1	ANO1 activ -5.07 (no result: CHT block, CHT PAM, TMEM16A inh)
CCCCCCCCCCn1c2c(c(=N)c3c1CCC3)CCC2	CHT PAM 16.5, TMEM16A inh 100
CCC(C)(C)c1ccc(OCC(=O)Nc2ccncc2)cc1	none
CSc1ccc(CNc2ccc(Cl)cc2)cc1	TMEM16A inh 25
COc1cccc(CN(Cc2ccco2)C(c2ccc(F)cc2)c2nnnn2C(C)(C)C)c1 (configuration not stated)	ANO1 activ -25.6
O=C(O)C1=CC[C@@H](c2ccc(Cl)cc2)N(S(=O)(=O)c2ccc(Cl)cc2)[C@H]1c1cccc(Cl)c1	TMEM16A inh 100
COc1ccc2c(c1OC)C(=O)N(c1cccc(C)c1)C2=O	ANO1 activ -4.9
Cc1c(C(=O)CN2CCSCC2)c2ccccc2n1C	none
COc1cc2c(cc1OC)C(c1cc3ccccc3oc1=O)=NC(C)(C)C2	none
COc1ccc(OC)c(-c2nn(-c3ccccc3)cc2C(=O)NCC(c2ccco2)N2CCCC2)c1 (configuration not stated)	none (no result: CHT block, CHT PAM, TMEM16A inh)
COC(=O)CN1C(c2ccc(OC)cc2)=Nc2ccc(Cl)cc2C1c1ccccc1 (configuration not stated)	none
CC(Oc1ccc(Cl)cc1)C(=O)Nc1ccc(S(=O)(=O)Nc2nccs2)cc1 (configuration not stated)	none
O=C(N/N=C/c1ccc(-c2ccc(S(=O)(=O)Nc3ncccn3)cc2)o1)c1cc2ccccc2cc1O	TMEM16A inh 100
CSc1nnc(NC(=O)c2nc(S(=O)(=O)Cc3ccccc3)ncc2Cl)s1	CHT block -9.2
C#CCOCCOCCOCCNc1nc(N2CCN(C(=O)CCCCCCCCCCNC(=O)[C@@H](CCSC)n3cc(CCO)nn3)CC2)nc(N2CCN(C(=O)CCCCCCCCCCNC(=O)[C@@H]([C@H](C)O)n3cc(C)nn3)CC2)n1	none
CC1CCN(C(=O)c2ccc(CNS(=O)(=O)c3ccc(C(C)(C)C)cc3)cc2)CC1	none (no result: CHT block, CHT PAM, TMEM16A inh)
Cn1c2ccc(F)cc2c2ncn(CCN3CCOCC3)c(=O)c21	none
Cc1nn(-c2ccccc2)c(C)c1/C=N/NC(=O)c1cc(C23CC4CC(CC(C4)C2)C3)[nH]n1	CHT block -8.48
COc1cccc(Oc2ccc(N/C=C/C(=O)C(C)(C)C)cc2)c1	TMEM16A inh 25
